Structures are written as SMILES. This is part of a sample that, as a whole, favours compounds with a hit. Of some 79,000 tested, about 15% had one in any assay. A number with no mark means an inactive call. Calls of active or inactive are those of the source. No stated cut-off is given here; in the data, active means growth inhibition above about 70%; inactive means the rest.

The assay can be described thus: NCI Yeast Anticancer Drug Screen. Data for the wt2 strain (AID 169).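 Further: 0% = growth of vehicle-treated yeast cultures.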 The settings on record: S. cerevisiae wt2 strain growth inhibition, stronger effect = higher value. The protocol:
Growth inhibition of yeast strains with defined genetic alterations is measured as a screen for potential anti-cancer activity. Selected strains with alterations in DNA damage repair or cell cycle control were exposed to compounds and growth inhibition was measured relative to vehicle treated controls. The strain used in this assay is wt2

As to `CC1OC(O[C@H]2/C=C/C=C/C=C/C=C/C=C/C=C/C=C/[C@H](C)[C@@H](O)[C@@H](C)[C@H](C)OC(=O)C[C@H](O)C[C@H](O)CC[C@@H](O)[C@H](O)C[C@H](O)C[C@]3(O)C[C@H](O)[C@@H](C(=O)O)[C@H](C2)O3)C(O)C(N)C1O` (stereo not given in full), the growth inhibition runs as follows: (at 1.2 µM) -65%; (at 3.7 µM) -3%; (at 11.0 µM) 96% (active); (at 33.0 µM) 98% (active); (at 100.0 µM) 98% (active).
On to `O=Cc1ccc2c(c1)C(=O)c1ccccc1C2=O`, for which the growth inhibition was 0% (at 1.2 µM); 4% (at 3.7 µM); 14% (at 11.0 µM); 32% (at 33.0 µM); 51% (at 100.0 µM).
As to `C[CH2][Sn]([CH2]C)([O]C(=O)C(N)Cc1ccccc1)[O]C(=O)C(N)Cc1ccccc1` (stereo not given), the growth inhibition reads like this: (at 1.2 µM) -15%; (at 3.7 µM) -21%; (at 11.0 µM) -13%; (at 33.0 µM) -2%; (at 100.0 µM) 78% (active).
As for `Cc1c2ccnc(C(=O)NCCN(C)C)c2cc2c3cc(O)ccc3n(C)c12`, the growth inhibition by setting is: (at 1.2 µM) 1%; (at 3.7 µM) 2%; (at 11.0 µM) 7%; (at 33.0 µM) 20%; (at 100.0 µM) 30%.
The corresponding values for `O=[N+]([O-])c1cc[n+]([O-])cc1` are -3%, -2%, -3%, -11% and 99% (active).
Turning to `NC(=O)c1c([N+](=O)[O-])cc(C(F)(F)F)cc1[N+](=O)[O-]`, the growth inhibition is 0% (at 1.2 µM); 1% (at 3.7 µM); 3% (at 11.0 µM); 4% (at 33.0 µM); 8% (at 100.0 µM).
Taken in the same sequence, the figures for `COC(=O)NC1C(C)OC(OC2C/C=C(/C)C3C=CC4C(OC5CC(OC6CC(O)C(OC7CC(O)C(OC)C(C)O7)C(C)O6)C(O)C(C)O5)C(C)CC(C)C4C3(C)/C(O)=C3\C(=O)OC4(CC(C)C(CO)=CC4/C=C\2C)C3=O)CC1(C)[N+](=O)[O-]` (stereo not given) were -42%, -37%, -47%, -30% and -21%.
The corresponding values for `Cc1ccc(CC2(OCCN(C)C)CCC(C(C)(C)C)CC2)cc1` (stereo not given) are -19%, -8%, -16%, 36% and 99% (active).

For the origin of these results see PubChem BioAssay (NCI).
